Data on 1 sequence can be found in paper PMC7862700, “An all-to-all approach to the identification of sequence-specific readers for epigenetic DNA modifications on cytosine”.

Holding throughout (assay): DAPPL (digital affinity profiling via proximity ligation, sequencing); 10 mM Tris-HCl pH 7.5, 50 mM NaCl, 1 mM DTT, 4% glycerol, room temperature, 30 min; GST-TFs on glutathione beads, 16-mer random dsDNA library, 0.1% formaldehyde crosslink after washing; high values mean tight binding
In one assay the target is T1, FLI1 (Homo sapiens, UniProt Q01543 1-452).
T1 sequence: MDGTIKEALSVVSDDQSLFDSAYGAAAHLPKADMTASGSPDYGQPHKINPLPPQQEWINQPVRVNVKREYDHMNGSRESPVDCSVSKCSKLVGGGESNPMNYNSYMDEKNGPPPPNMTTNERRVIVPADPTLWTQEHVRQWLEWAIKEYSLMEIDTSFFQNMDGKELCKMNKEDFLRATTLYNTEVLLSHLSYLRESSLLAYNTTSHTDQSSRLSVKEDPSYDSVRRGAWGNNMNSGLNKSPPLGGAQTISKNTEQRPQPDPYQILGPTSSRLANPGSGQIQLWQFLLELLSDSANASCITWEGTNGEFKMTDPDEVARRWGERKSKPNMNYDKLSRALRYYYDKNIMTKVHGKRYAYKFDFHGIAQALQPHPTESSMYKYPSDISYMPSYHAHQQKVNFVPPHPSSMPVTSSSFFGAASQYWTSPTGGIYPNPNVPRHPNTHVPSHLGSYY
The conditions noted are these: protein: recombinant; tags: N-terminal GST; dsDNA, one strand shown. In short, it runs like this:
(§1)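 After expression in yeast as GST fusions, human transcription factors were bound to glutathione beads, DNA-barcoded and mixed with a tag-only sample. The pools were incubated with 200 nmole of a 16-mer random double-stranded DNA library in Tris/NaCl/DTT/glycerol buffer (30 min, room temperature), washed and crosslinked with 0.1% formaldehyde. Proximity ligation with BsaI/T4 ligase ran for 1 h at 37 °C, before PCR amplification and sequencing on an Illumina NextSeq500. Binding signal is a hexamer's read frequency for a factor divided by its frequency for the tag-only sample.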

The target in another assay is T2, ELK1 (Homo sapiens, UniProt P19419 1-428).
T2 sequence: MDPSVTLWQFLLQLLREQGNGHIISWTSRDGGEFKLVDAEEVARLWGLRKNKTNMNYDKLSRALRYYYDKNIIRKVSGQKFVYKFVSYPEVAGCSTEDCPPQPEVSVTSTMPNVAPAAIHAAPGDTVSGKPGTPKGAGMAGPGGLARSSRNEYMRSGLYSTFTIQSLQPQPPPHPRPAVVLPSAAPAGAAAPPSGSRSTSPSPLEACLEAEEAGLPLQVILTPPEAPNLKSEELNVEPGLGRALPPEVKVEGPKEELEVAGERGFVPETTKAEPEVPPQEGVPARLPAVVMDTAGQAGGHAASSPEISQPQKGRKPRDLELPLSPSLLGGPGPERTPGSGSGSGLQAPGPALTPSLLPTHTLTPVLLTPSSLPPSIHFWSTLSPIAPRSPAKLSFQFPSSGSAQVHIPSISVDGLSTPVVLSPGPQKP
As to conditions: protein: recombinant; tags: N-terminal GST; dsDNA, one strand shown. In a few lines: as §1

The target in a further assay is T3, GABPA (Homo sapiens, UniProt Q06546 1-454).
T3 sequence: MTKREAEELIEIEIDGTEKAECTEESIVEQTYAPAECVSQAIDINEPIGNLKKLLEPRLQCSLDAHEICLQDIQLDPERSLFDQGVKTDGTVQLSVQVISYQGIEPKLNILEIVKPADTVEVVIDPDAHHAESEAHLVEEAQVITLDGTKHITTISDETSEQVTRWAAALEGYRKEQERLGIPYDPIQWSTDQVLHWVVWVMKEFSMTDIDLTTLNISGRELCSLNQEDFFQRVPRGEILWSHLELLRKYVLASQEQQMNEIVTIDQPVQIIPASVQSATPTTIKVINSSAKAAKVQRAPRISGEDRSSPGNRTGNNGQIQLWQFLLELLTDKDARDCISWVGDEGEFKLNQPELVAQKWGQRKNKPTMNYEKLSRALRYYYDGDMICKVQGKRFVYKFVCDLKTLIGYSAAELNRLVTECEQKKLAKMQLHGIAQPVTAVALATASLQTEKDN
As to conditions: protein: recombinant; tags: N-terminal GST; dsDNA, one strand shown. In short, it runs like this: as §1

In another assay the target is T4, ERG (Homo sapiens, UniProt P11308 1-479).
T4 sequence: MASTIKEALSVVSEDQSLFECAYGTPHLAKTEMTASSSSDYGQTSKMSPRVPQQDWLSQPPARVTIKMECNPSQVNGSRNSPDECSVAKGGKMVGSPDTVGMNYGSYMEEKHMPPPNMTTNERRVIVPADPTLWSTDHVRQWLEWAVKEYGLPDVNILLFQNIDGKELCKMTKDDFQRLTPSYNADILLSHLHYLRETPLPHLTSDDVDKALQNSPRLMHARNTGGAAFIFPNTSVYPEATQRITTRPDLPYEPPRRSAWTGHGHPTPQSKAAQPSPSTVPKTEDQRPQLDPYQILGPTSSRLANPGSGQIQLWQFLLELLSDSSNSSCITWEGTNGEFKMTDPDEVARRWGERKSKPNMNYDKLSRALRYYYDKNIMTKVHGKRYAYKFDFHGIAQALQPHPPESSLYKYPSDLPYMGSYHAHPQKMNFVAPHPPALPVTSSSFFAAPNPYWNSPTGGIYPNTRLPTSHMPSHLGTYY
The conditions noted are these: protein: recombinant; tags: N-terminal GST; dsDNA, one strand shown. In a few lines: as §1

In a further assay the target is ELF1 (Homo sapiens, UniProt P32519 1-619). The conditions noted are these: protein: recombinant; tags: N-terminal GST; dsDNA, one strand shown. In short, it runs like this:
as §1

In another assay the target is T5, EHF (Homo sapiens, UniProt Q9NZC4 1-300).
T5 sequence: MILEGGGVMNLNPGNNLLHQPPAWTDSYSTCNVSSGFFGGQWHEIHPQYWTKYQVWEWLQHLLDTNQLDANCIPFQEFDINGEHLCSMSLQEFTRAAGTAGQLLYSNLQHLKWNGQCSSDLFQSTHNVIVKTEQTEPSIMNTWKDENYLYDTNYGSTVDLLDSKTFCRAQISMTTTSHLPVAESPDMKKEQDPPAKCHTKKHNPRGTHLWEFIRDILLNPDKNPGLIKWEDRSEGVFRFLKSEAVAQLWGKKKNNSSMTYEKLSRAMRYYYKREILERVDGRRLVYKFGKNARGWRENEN
As to conditions: protein: recombinant; tags: N-terminal GST; dsDNA, one strand shown. In short, it runs like this: as §1

The target in another assay is SPI1 (Homo sapiens, UniProt P17947 1-270). The conditions noted are these: protein: recombinant; tags: N-terminal GST; dsDNA, one strand shown. In a few lines:
as §1

The next assay addresses SPIB (Homo sapiens, UniProt Q01892 1-262). The conditions noted are these: protein: recombinant; tags: N-terminal GST; dsDNA, one strand shown. In a few lines:
as §1

The target in another assay is T6, ELK3 (Homo sapiens, UniProt P41970 1-407).
T6 sequence: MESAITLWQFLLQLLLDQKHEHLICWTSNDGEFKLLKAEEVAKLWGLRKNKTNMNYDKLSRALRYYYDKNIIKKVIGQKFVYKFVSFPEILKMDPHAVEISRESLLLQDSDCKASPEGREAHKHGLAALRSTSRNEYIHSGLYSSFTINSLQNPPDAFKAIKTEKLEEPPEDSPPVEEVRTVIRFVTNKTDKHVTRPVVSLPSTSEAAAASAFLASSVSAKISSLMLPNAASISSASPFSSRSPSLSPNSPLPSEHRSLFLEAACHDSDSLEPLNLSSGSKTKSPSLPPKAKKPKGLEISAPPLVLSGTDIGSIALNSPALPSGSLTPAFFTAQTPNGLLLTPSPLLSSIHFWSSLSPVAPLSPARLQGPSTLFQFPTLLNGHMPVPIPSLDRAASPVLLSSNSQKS
The conditions noted are these: protein: recombinant; tags: N-terminal GST; dsDNA, one strand shown. In a few lines:
as §1

A further assay deals with T7, FEV (Homo sapiens, UniProt Q99581 1-238).
T7 sequence: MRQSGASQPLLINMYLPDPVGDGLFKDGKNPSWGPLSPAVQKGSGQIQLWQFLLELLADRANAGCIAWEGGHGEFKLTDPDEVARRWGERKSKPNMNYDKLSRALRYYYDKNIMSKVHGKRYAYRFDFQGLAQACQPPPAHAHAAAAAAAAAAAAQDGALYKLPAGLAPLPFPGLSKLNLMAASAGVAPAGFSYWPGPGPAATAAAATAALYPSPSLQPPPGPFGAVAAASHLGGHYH
The conditions noted are these: protein: recombinant; tags: N-terminal GST; dsDNA, one strand shown. In short, it runs like this: as §1

In a further assay the target is ETV5 (Homo sapiens, UniProt P41161 1-510). The conditions noted are these: protein: recombinant; tags: N-terminal GST; dsDNA, one strand shown. In short, it runs like this: as §1
Sequence of ETV5 (P41161 whole entry): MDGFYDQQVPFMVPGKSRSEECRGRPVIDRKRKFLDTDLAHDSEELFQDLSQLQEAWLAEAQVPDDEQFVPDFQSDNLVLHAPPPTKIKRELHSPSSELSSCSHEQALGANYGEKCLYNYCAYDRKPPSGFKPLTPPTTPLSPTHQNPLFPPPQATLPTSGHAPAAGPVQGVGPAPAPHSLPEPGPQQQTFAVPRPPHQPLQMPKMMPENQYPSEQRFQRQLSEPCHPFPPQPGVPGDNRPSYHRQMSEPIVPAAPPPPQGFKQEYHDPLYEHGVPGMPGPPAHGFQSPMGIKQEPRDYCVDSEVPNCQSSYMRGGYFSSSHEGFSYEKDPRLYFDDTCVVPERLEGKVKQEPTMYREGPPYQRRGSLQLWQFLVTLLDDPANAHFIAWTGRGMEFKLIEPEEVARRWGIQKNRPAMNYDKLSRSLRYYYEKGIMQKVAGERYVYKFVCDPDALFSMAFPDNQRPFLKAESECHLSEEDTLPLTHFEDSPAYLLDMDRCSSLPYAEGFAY
For another assay, the target named is HSF1 (Homo sapiens, UniProt Q00613 1-529). As to conditions: protein: recombinant; tags: N-terminal GST; chain copies: 3; dsDNA, one strand shown. In a few lines: as §1
Sequence of HSF1 (Q00613 whole entry): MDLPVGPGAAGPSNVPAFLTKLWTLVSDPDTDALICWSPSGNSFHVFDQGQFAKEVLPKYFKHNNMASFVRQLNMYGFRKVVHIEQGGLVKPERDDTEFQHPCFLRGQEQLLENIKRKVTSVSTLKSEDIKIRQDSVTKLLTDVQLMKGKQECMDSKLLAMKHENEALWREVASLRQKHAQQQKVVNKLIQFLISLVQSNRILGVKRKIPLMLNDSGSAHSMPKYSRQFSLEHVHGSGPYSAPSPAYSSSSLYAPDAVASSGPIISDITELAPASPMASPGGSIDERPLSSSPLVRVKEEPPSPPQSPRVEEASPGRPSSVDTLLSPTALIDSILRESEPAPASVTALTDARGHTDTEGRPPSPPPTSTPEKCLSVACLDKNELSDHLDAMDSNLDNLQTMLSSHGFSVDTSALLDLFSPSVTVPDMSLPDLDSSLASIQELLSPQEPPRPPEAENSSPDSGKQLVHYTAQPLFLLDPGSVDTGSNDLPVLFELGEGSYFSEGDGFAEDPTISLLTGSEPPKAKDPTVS
The target in a further assay is T8, SPIC (Homo sapiens, UniProt Q8N5J4 1-248).
T8 sequence: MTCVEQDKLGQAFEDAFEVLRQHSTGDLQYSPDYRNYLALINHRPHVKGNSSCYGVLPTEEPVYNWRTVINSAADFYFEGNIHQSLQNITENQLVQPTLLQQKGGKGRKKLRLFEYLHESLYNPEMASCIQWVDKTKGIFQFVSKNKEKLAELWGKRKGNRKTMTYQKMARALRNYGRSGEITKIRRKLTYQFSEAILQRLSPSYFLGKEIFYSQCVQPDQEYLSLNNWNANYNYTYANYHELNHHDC
As to conditions: protein: recombinant; tags: N-terminal GST; dsDNA, one strand shown. In short, it runs like this:
as §1

The target of a further assay is ELF4 (Homo sapiens, UniProt Q99607 1-663). As to conditions: protein: recombinant; tags: N-terminal GST; dsDNA, one strand shown. In a few lines: as §1
Sequence of ELF4 (Q99607 whole entry): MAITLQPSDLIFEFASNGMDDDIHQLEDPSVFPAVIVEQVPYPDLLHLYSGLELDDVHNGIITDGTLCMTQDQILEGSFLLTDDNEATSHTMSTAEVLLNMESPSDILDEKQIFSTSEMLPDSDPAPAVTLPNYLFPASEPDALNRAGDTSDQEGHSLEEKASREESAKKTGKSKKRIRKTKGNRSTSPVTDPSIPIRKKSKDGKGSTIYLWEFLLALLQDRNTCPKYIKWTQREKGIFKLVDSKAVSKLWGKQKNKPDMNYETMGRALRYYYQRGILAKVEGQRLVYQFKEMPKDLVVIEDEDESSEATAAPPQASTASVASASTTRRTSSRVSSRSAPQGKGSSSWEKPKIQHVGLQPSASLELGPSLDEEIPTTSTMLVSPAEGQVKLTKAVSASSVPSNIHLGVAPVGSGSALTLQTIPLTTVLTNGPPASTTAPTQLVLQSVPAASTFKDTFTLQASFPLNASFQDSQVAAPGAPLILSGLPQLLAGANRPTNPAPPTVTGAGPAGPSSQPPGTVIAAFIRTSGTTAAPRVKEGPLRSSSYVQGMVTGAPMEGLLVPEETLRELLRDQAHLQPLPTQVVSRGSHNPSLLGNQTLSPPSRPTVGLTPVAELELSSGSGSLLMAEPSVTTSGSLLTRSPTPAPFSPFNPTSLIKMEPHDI
Another assay deals with T9, ELK4 (Homo sapiens, UniProt P28324-2 1-405).
T9 sequence: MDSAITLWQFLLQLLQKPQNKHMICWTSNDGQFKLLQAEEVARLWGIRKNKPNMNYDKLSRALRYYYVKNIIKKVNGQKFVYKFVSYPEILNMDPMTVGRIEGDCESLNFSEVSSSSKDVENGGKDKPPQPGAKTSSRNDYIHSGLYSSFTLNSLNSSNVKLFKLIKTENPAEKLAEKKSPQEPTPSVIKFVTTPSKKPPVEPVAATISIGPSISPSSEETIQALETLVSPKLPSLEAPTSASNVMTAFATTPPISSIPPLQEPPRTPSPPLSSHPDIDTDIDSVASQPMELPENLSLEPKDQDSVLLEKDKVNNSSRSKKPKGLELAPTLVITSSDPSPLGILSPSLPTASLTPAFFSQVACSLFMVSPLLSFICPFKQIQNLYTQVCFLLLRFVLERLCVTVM
The conditions noted are these: protein: recombinant; tags: N-terminal GST; dsDNA, one strand shown. In a few lines: as §1

The target of the next assay is T10, ETV2 (Homo sapiens, UniProt O00321 1-342).
T10 sequence: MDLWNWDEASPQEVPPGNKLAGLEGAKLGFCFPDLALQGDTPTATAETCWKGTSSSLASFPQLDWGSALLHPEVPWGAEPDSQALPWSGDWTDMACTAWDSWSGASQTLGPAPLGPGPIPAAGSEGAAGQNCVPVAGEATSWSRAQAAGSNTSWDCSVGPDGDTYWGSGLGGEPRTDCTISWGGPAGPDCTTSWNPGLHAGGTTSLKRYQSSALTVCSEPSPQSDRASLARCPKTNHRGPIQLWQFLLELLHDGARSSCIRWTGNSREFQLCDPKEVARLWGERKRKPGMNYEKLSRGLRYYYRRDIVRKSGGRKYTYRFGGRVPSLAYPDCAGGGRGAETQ
The conditions noted are these: protein: recombinant; tags: N-terminal GST; dsDNA, one strand shown. In short, it runs like this: as §1

The target in a further assay is T11, ELF3 (Homo sapiens, UniProt P78545 1-371).
T11 sequence: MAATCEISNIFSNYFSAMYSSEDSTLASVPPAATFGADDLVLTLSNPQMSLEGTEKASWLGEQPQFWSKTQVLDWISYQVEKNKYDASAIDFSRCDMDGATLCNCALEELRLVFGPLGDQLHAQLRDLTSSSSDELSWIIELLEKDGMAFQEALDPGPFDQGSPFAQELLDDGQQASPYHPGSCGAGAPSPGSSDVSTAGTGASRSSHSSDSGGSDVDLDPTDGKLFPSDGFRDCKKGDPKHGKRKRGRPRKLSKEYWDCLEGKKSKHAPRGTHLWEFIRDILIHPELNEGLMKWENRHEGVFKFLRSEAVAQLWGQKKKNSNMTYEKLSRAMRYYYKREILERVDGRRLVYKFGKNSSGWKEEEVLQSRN
As to conditions: protein: recombinant; tags: N-terminal GST; dsDNA, one strand shown. In short, it runs like this: as §1

Another assay concerns the target CRX (Homo sapiens, UniProt O43186 1-299). The conditions noted are these: protein: recombinant; tags: N-terminal GST; dsDNA, one strand shown. In short, it runs like this:
as §1

The target in the next assay is ETV1 (Homo sapiens, UniProt P50549 1-477). The conditions noted are these: protein: recombinant; tags: N-terminal GST; dsDNA, one strand shown. In a few lines: as §1
Sequence of ETV1 (P50549 whole entry): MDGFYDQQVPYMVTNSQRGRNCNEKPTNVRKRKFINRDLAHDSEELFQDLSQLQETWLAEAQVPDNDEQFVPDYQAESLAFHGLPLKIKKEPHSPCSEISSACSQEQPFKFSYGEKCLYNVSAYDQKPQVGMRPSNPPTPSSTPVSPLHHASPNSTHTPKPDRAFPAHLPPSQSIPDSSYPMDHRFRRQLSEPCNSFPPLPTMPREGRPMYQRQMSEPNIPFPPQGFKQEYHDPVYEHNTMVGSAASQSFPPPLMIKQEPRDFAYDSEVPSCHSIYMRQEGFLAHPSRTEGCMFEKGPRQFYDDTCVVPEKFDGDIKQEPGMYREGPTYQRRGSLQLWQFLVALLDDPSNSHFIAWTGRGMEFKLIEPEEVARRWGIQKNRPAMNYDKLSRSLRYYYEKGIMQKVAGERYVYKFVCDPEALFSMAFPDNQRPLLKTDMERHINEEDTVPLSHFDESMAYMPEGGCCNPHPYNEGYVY

Sequence of SPIB (Q01892 whole entry): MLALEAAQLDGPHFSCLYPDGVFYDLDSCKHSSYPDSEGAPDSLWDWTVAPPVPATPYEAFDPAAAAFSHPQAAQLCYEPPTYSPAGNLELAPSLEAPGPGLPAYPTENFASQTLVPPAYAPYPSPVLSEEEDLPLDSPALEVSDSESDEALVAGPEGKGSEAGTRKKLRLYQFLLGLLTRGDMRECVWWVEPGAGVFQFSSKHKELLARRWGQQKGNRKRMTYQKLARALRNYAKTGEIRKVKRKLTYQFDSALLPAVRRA
Sequence of CRX (O43186 whole entry): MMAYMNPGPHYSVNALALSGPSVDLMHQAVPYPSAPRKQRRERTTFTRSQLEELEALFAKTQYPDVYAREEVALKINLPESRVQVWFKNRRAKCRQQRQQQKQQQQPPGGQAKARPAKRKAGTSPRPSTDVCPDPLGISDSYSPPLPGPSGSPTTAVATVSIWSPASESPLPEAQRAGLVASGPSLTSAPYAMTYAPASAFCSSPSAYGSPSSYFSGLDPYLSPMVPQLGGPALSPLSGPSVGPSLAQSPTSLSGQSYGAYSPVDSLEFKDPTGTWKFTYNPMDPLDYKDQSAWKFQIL
Sequence of ELF1 (P32519 whole entry): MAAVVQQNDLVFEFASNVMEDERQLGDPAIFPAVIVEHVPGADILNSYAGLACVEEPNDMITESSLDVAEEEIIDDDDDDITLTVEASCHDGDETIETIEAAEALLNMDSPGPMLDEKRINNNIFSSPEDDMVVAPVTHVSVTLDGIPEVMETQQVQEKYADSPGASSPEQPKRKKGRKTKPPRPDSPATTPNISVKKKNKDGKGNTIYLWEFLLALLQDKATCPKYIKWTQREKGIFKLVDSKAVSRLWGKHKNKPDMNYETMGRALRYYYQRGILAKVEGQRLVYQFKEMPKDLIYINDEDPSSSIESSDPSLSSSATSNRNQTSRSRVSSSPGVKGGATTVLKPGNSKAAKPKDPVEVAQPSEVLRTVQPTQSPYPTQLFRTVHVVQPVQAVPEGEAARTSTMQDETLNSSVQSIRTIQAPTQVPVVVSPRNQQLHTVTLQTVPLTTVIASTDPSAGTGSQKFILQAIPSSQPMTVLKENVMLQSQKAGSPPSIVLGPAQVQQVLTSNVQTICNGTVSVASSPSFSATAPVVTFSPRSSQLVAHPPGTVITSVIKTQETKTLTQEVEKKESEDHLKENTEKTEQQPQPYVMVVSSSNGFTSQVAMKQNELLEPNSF

With ATTCAA, the binding signal in the assay with FLI1 was 1.26 fold enrichment (6-mer frequency, TF over GST control); with ELK1, 1.34 fold enrichment (6-mer frequency, TF over GST control); with GABPA it was 1.4 fold enrichment (6-mer frequency, TF over GST control); in the assay with ERG, 1.36 fold enrichment (6-mer frequency, TF over GST control); with ELF1, 1.39 fold enrichment (6-mer frequency, TF over GST control); with EHF it was 1.41 fold enrichment (6-mer frequency, TF over GST control). In addition, the binding signal with SPI1 is 1.31 fold enrichment (6-mer frequency, TF over GST control); with SPIB, 1.34 fold enrichment (6-mer frequency, TF over GST control); in the assay with ELK3, 1.39 fold enrichment (6-mer frequency, TF over GST control); with FEV it was 1.27 fold enrichment (6-mer frequency, TF over GST control); with ETV5, 1.32 fold enrichment (6-mer frequency, TF over GST control); with HSF1, 1.32 fold enrichment (6-mer frequency, TF over GST control). The binding signal in the assay with SPIC is 1.32 fold enrichment (6-mer frequency, TF over GST control); with ELF4, 1.34 fold enrichment (6-mer frequency, TF over GST control); in the assay with ELK4, 1.39 fold enrichment (6-mer frequency, TF over GST control); in the assay with ETV2, 1.38 fold enrichment (6-mer frequency, TF over GST control); with ELF3, 1.38 fold enrichment (6-mer frequency, TF over GST control); in the assay with CRX it was 1.36 fold enrichment (6-mer frequency, TF over GST control). Moreover, in the assay with ETV1, the binding signal is 1.32 fold enrichment (6-mer frequency, TF over GST control).
